Among all 300,000 compounds or so, about 3,700 (1.2%) were called active. Another 20% or so got no clear call; they are omitted. The sample as a whole holds a higher share of actives than the screen did. Values without a mark were called inactive. Calls come from the whole dose curve; tested in HEK293 cells.
Test: qHTS for Inhibitors of binding or entry into cells for Lassa Virus; note: nearly all actives have a fitted effect of over 50% in size
Conditions: Lassa virus pseudotype entry inhibition, cell reporter; series mostly up to 37.9 µM; activity change, negative = inhibition: at the top concentration
% is set by controls: 0 for no effect and ±100 for the full control effect; potency is the fitted concentration of half-maximal effect.

SMILES	activity change, negative = inhibition	Potency
CCN(c1ccccc1)S(=O)(=O)c1ccc(C(=O)Nc2nccs2)cc1	-16.5%	–
C/C(=N\NC(=S)Nc1ccc(C)cc1)c1cc2ccccc2o1	–	6.51 µM (active)
COc1ccc(N2CCN(S(=O)(=O)c3cc4c5c(c3)C(C)C(=O)N5CCC4)CC2)cc1 (centres undefined)	-23.8%	–
O=C(CN1C(=O)NC2(CCCCC2)C1=O)NCCc1c[nH]c2ccccc12	-1.27%	–
COC(=O)c1cc2nc(-c3ccccc3)cc(C(F)(F)F)n2n1	-5.23%	–
CCc1cc(C(N)=O)c(NC(=O)c2ccc(OC)cc2)s1	3.32%	–
c1ccc(C(=NNc2nc3ccccc3s2)c2ccccn2)cc1	–	12.6 µM (active)
NS(=O)(=O)c1ccc(CCNc2nc(C(F)(F)F)nc3ccccc23)cc1	-9.35%	–
O=C(NC(=S)Nc1ccc(Br)cc1F)C1CCCCC1	-27.3%	–
COc1ccc(/C=C2\SC(=O)N(CCC(=O)NC3CCS(=O)(=O)C3)C2=O)cc1 (centres undefined)	-21.2% [at 46.1 µM]	–
Nc1c(-c2ccccc2)nnn1Cc1ccccc1	-13.1% [at 46.1 µM]	–
Cc1cccnc1CCNC(=O)C1CCC(=O)N(Cc2cccc(F)c2)C1 (centres undefined)	-1.79%	–
CCCC1CCC(=NNC(=S)NCCc2ccccc2)CC1 (centres undefined)	–	10 µM (active)
Fc1ccc2[nH]c3c(N4CCN(Cc5ccc6c(c5)OCO6)CC4)ncnc3c2c1	–	15.8 µM (active)
Cn1nnnc1SCC(=O)N1CCN(C(c2ccccc2)c2ccccc2)CC1	0.563%	–
CC(C)NC(=O)c1ccc(Cl)cc1Cl	12.8% [at 46.1 µM]	–
CCOC(=O)CN(Cc1ccc(OC)c(OC)c1)S(=O)(=O)c1ccc(OC)cc1	-21.2%	–
Cc1cc(C(=O)COc2ccccc2[N+](=O)[O-])c(C)n1-c1cccc(S(=O)(=O)N2CCOCC2)c1	–	6.31 µM (active)
O=C(CC(O)(C(F)(F)F)C(F)(F)F)Nc1ccc(Cl)c(Cl)c1	–	4.61 µM (active)
Oc1cc2c(cc1O)CN(C(=S)NCCc1ccc(Cl)cc1)CCC2	–	11.6 µM (active)
Cc1ccc(S(=O)(=O)n2oc(=O)c(C3CCCCC3)c2N)cc1	0% [at 46.1 µM]	–
O=C(CC(=O)Nc1ccc(Cl)c(Cl)c1)N/N=C/c1ccc(O)cc1	-16.6%	–

SMILES	activity change, negative = inhibition	Potency
COc1ccc(-c2cc(=O)oc3cc(OC(C)C(=O)Nc4ccc(CN5CCOCC5)cc4)ccc23)cc1 (centres undefined)	-28.8% [at 46.1 µM]	–
CCOc1ccc(NC(=O)c2ncoc2-c2ccco2)cc1	20.4% [at 46.1 µM]	–
O=C(O)CN1CCN(C(c2ccccc2)c2ccccc2)CC1	1.74% [at 46.1 µM]	–
CCC(=O)OCCNc1nc(-c2ccccc2)nc2ccccc12	-0.495% [at 46.1 µM]	–
CCOc1ccc(-c2cc(C(=O)N/N=C/c3ccc(O)cc3)c3ccccc3n2)cc1	–	1.41 µM (active)
O=C(Nc1ccc(-c2nc3cc(NC(=O)c4ccccc4Cl)ccc3o2)cc1)c1ccccc1Cl	-18% [at 46.1 µM]	–
CC(NC(=O)c1ccccc1)C(=O)OCC(=O)Nc1cccc(S(=O)(=O)N2CCCC2)c1 (centres undefined)	-1.7%	–
CC/C(C)=N/Nc1nc2sc3c(c2c(=O)[nH]1)CC(C)(C)OC3	–	5.01 µM (active)
CNC(=S)N1CCN(c2ccccn2)CC1	5.69%	–
CC1CCN(C(=O)CCc2nnc3ccc(NCc4ccco4)nn23)CC1	10.6% [at 46.1 µM]	–
O=C(c1cn(-c2ccccc2)nc1-c1cc2ccccc2oc1=O)N1CCOCC1	-3.07% [at 46.1 µM]	–
O=C(C1CC(=O)N(C2CCCC2)C1)N1CCN(c2cccc(C(F)(F)F)c2)CC1 (centres undefined)	0.458%	–
Cn1nnc2cc(C(=O)NCCC3=CCCCC3)ccc21	–	8.91 µM (active)
CCOc1ccc(Br)cc1S(=O)(=O)Nc1ccc(S(=O)(=O)Nc2cc(C)on2)cc1	9.12% [at 46.1 µM]	–
O=C(NCc1cccnc1)c1cn(-c2ccccc2)nc1-c1cccs1	17.4%	–
Cc1ccc2oc(=O)c3cnn(CC(=O)N4CCN(c5cccc(Cl)c5)CC4)c3c2c1	-7.95% [at 46.1 µM]	–
O=C(N/N=C/c1ccc(OC(=O)c2ccccc2Cl)cc1)c1ccc(O)cc1	-2.38%	–
Cc1c(C)c(C)c(S(=O)(=O)N2CCC3(CC2)OCCO3)c(C)c1C	-5.33%	–
CCCOc1ccc(C(=O)CCC(=O)OC(C)C(=O)Nc2ccc(NC(C)=O)cc2)cc1 (centres undefined)	5.75% [at 46.1 µM]	–
O=C(CSc1nncs1)NC1CCCc2ccccc21 (centres undefined)	14% [at 46.1 µM]	–
O=c1[nH]c(NCCO)nnc1Cc1ccc(Cl)cc1	4.68%	–
COc1cc2c(cc1OC)CN(C(=O)c1cc(S(=O)(=O)N3CCCCC3)ccc1Cl)CC2	-0.858% [at 46.1 µM]	–

SMILES	activity change, negative = inhibition	Potency
COc1cc(N)c(Cl)cc1C(=O)OCC(=O)c1ccc2c(c1)NC(=O)CO2	18.6%	–
NS(=O)(=O)c1ccc(Nc2nc(-c3ccccc3)cs2)cc1	-25.5%	–
COc1ccc(OCCCC(=O)NCCc2ccccc2)cc1	-18.8%	–
COc1ccc(C(=O)N2CCN(c3ccc(C(C)=O)cc3F)CC2)cc1S(=O)(=O)NC1CC1	-10.2%	–
Cc1cc(C)nc(N/N=C/c2c(CO)cnc(C)c2O)n1	-18.4% [at 46.1 µM]	–
c1c2c(cc3sc(N4CCCCC4)nc13)OCCO2	–	1.58 µM (active)
COC(=O)Nc1nc2ccc(Sc3ccccc3)cc2[nH]1	9.81%	–
Cc1ccc(-c2cc(C(=O)NC3CCN(Cc4ccccc4)CC3)c3ccccc3n2)cc1	11.4% [at 46.1 µM]	–
CCC(CC)C(=O)N1CCc2cc(OC)c(OC)cc2C1COc1ccc(F)cc1 (centres undefined)	-13.9% [at 46.1 µM]	–
CC(C)[C@H]1COCCS(=O)(=O)N1Cc1ccccc1-c1cccc2c1sc1ccccc12	-3.69% [at 46.1 µM]	–
C/C(=N\NC(=O)Cc1ccc(Br)cc1)c1cccnc1	3.78% [at 46.1 µM]	–
COc1ccc(-c2nc(-c3ccccc3)no2)c(OC)c1	–	1.64 µM (active)
CCOC(=O)C1(Cc2ccccc2C)CCCN(C(=O)c2ccc(COC)o2)C1 (centres undefined)	-19.9%	–
Cc1oc2ncnc(N3CCCCC3)c2c1C(=O)N1CCN(c2cccc(Cl)c2)CC1	-17.4% [at 46.1 µM]	–
O=C(NCC(c1ccco1)N1CCc2ccccc21)c1cccc(F)c1 (centres undefined)	-0.219%	–
NC1=NOC(=O)C1C1CCCCC1 (centres undefined)	-19.2% [at 46.1 µM]	–
O=C(CN1CCSc2ccccc21)N1CCN(c2ccccc2)CC1	7.02% [at 46.1 µM]	–
COc1ccc(NC(=O)Nc2ccc3nsnc3c2)cc1	11%	–
Cc1cccc(C(=O)N[C@H](C(=O)NCc2cccs2)C(C)C)c1	0.171%	–
COc1cc(/C=C/C2=CC(C)(C)NC(=S)N2)cc(OC)c1OC	-7.97% [at 46.1 µM]	–

Source: PubChem BioAssay AID540256 (National Center for Advancing Translational Sciences (NCATS), 2011)
